Our source for the Potency and outcome values is PubChem BioAssay (Tox21).

The structures appear in SMILES notation. Unmarked numbers belong to inactive results. Results filed as inconclusive are left out. Active and inactive are the calls of the source. Unless noted, calls follow the shape of the dose curve; as a rule, active = well fitted curve in the direction sought with a large enough effect in the repeat runs; inconclusive = weak or mixed curves; inactive = no such curve, though single readings can be large; an effect the other way counts as inactive or inconclusive.

The nature of test [1]: qHTS assay to identify small molecule HDAC inhibitors (AID 1259364).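 Also: wild-type HCT-116 cells with endogenous class I/II HDAC activity; top concentration of the series differs between compounds; nearly all actives have a fitted effect of over 45% in size.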 The essentials:
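After a 2 hr compound incubation (37C, 5% CO2), HCT-116 cells seeded at 1,500/well the day before received HDAC-Glo reagent; signal read as luminescence after 30 min at room temperature.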

The nature of test [2]: qHTS assay to identify small molecule HDAC inhibitors - cell viability counter screen (AID 1259365). Also: series mostly up to about 92 µM; nearly all actives have a fitted effect of over 50% in size. The essentials:
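HCT-116 wild-type, overnight attachment; 2hr drug exposure, 37C; CellTiter-Glo luminescent ATP readout after 30min RT.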
In general terms: qHTS replaces the single test concentration by a dilution series.

The nature of test [3]: qHTS assay to identify small molecule agonists of the sonic hedgehog signaling (Shh) pathway - cell viability counter screen (AID 1259366). Also: nearly all actives have a fitted effect of over 50% in size. The method, boiled down:
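Compounds in DMSO were pin-transferred onto 3T3 Gli1-Luc cells that had settled 4hr; plates then stood 24hr at 37C and 5% CO2. One hour before the end, CellTiter-Fluor was added and fluorescence recorded.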

The nature of test [4]: qHTS assay to identify small molecule antagonists of the sonic hedgehog signaling (Shh) pathway - cell viability counter screen (AID 1259367). Also: nearly all actives have a fitted effect of over 55% in size. The method, boiled down:
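Fluorescence read-out (CellTiter-Fluor, 1 hr at 37C) taken after 23 hr compound treatment of 3T3 Gli1-Luc cells stimulated with conditioned medium. Cells were seeded at 2,000 per well and pre-incubated 4 hr.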

Test [5] in a line: qHTS assay to identify small molecule antagonists of the sonic hedgehog signaling (Shh) pathway (AID 1259369; calls by dose curve; also: nearly all actives have a fitted effect of over 45% in size; also: potency is read from the fitted curve at half-maximal effect). The essentials: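 Gli1 transcriptional reporter (firefly Luc) in NIH/3T3 background, conditioned-medium activated. 24hr exposure, luminescence endpoint.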
The nature of test [6]: qHTS assay to identify small molecule agonists of the androgen receptor (AR) signaling pathway in the presence of an antagonist - cell viability counter screen (AID 1259379).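 Also: MDA-kb2 human breast cancer cells carrying an MMTV luciferase reporter; series mostly up to about 92 µM; nearly all actives have a fitted effect of over 25% in size.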 The method, boiled down: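 Counter screen for cell viability run in parallel with the AR agonist-mode luciferase assay. MDA-kb2 cells were co-treated with nilutamide (3.0uM final) and compounds, then incubated 16 hr at 37C, and CellTiter-Fluor fluorescence was measured.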

Test [7] is described as follows: qHTS assay to identify small molecule agonists of the estrogen receptor beta (ER-beta) signaling pathway - cell viability counter screen (AID 1259380). Also: nearly all actives have a fitted effect of over 30% in size. The method, boiled down:
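In this qHTS counter screen, HEK293T cells carrying an ER-beta/UAS beta-lactamase reporter, grown in 2% charcoal-stripped FBS, received compound for 16 hr; ATP-based CellTiter-Glo luminescence was then read after 30 min at room temperature.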

A short description of test [8]: qHTS assay to identify small molecule antagonists of the estrogen receptor beta (ER-beta) signaling pathway - cell viability counter screen (AID 1259382). Also: series mostly up to about 92 µM; nearly all actives have a fitted effect of over 55% in size. The essentials:
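HEK293T ER-beta-UAS-bla, 2% charcoal-stripped FBS; compounds + 1nM E2 16 hr 37C; CellTiter-Glo luminescence, 30 min RT.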

Test [9] in a line: qHTS assay to identify small molecule agonists or antagonists of the thyroid stimulating hormone receptor (TSHR) signaling pathway - wild type cell line counter screen (AID 1259384; calls by dose curve). The method, boiled down:
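Wild-type Hek293 cells, 800/well, 18 h at 37C, then compound with Ro20-1724 for 30 min RT. cAMP by HTRF (cAMP-d2/anti-cAMP cryptate), 1 h RT, fluorescence read. 15 concentrations, triplicates.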

Test [10] deals with Thyrotropin receptor (Homo sapiens) (UniProt P16473). The experiment in a line: qHTS assay to identify small molecule antagonists of the thyroid stimulating hormone receptor (TSHR) signaling pathway (AID 1259385; calls by dose curve; also: nearly all actives have a fitted effect of over 20% in size). The essentials:
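TSHR-HEK293 cells (800/well) plated 18 h, then compounds with Ro20-1724 and TSH at 1.5 ng/mL final, 30 min at room temperature. cAMP quantified by HTRF (cAMP-d2/anti-cAMP-cryptate, 1 h); 15 concentrations in triplicate.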

A short description of test [11]: qHTS assay to identify small molecule agonists of the estrogen receptor alpha (ER-alpha) signaling pathway in the presence of an antagonist - cell viability counter screen (AID 1259386).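 Also: series mostly up to about 92 µM; cells exposed to compounds for 22 h at 37 °C before the viability read; nearly all actives have a fitted effect of over 30% in size.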 The method, boiled down: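 Steps: 5-day stripped-FBS culture; seed and incubate 24hr; add ICI-182,780 (10.0nM final); pin 15-point compound titration; incubate 22hr at 37C; add CellTiter-Fluor at 21hr; read fluorescence.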

Test [12] has as its target Progesterone receptor (Homo sapiens) (UniProt P06401). The experiment in a line: qHTS assay to identify small molecule agonists of the progesterone receptor (PR) signaling pathway (AID 1346784; calls by dose curve; also: nearly all actives have a fitted effect of over 30% in size). The essentials: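 Fluorescence from LiveBLAzer B/G FRET substrate cleavage (2 hr, RT) reported PR activation in PR-UAS-bla HEK 293T cells treated 16 hr at 37C/5% CO2 with compounds; medium contained 2% charcoal-stripped FBS.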

Test [13] shares this target. The experiment in a line: qHTS assay to identify small molecule antagonists of the progesterone receptor (PR) signaling pathway (AID 1346795; active = well fitted inhibition curve with a large enough effect in the signal ratio in the repeat runs, not every such curve was filed as active; the % refers to the signal ratio). The essentials:
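Fluorescence intensity measured 2 hr after adding beta-lactamase FRET substrate to PR-UAS-bla HEK293T cells that had been co-treated 16 hr with compound and 1 nM R5020 (final concentration) in 2% charcoal-stripped FBS.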

A short description of test [14]: qHTS assay to identify small molecule antagonists of the progesterone receptor (PR) signaling pathway - cell viability counter screen (AID 1346798). Also: series mostly up to about 92 µM; nearly all actives have a fitted effect of over 50% in size. The essentials:
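CellTiter-Glo luminescence; PR-UAS-bla HEK293T, 3,000 cells/well; compound + R5020, 16 hr, 37C/5% CO2; 30 min RT before read.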

Test [15] in a line: qHTS assay to identify small molecule agonists of the progesterone receptor (PR) signaling pathway - cell viability counter screen (AID 1346799; calls by dose curve; also: nearly all actives have a fitted effect of over 45% in size). The essentials: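 In parallel with the beta-lactamase readout, cytotoxicity toward PR-UAS-bla HEK293T cells was measured by CellTiter-Glo luminescence following 16 hr compound incubation in 2% charcoal-stripped FBS medium.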
Test [16] can be described thus: qHTS assay to identify small molecule agonists of the sonic hedgehog signaling (Shh) pathway (AID 1259368; calls by dose curve;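 also: NIH/3T3-derived 3T3Gli1-Luc cells carrying a stable Gli1-driven firefly luciferase reporter; series mostly up to about 92 µM; nearly all actives have a fitted effect of over 15% in size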). The essentials: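 Stable NIH/3T3 Gli1-Luc reporter clone; 24 hr cpd exposure after a 4 hr settling period; luminescence endpoint.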
The target in test [17] is Estrogen receptor beta (Homo sapiens) (UniProt Q92731). The experiment in a line: qHTS assay to identify small molecule antagonists of the estrogen receptor beta (ER-beta) signaling pathway (AID 1259378; active = well fitted inhibition curve with a large enough effect in the signal ratio in the repeat runs, not every such curve was filed as active; the % refers to the signal ratio). The essentials:
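ER-beta-UAS-bla HEK293T cells in 2% charcoal-stripped FBS medium treated with compound plus 1nM final 17-beta-estradiol for 16 hr at 37C. Beta-lactamase reporter read by FRET substrate fluorescence after 2 hours at room temperature.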

Test [18] concerns the target Estrogen receptor (Homo sapiens) (UniProt P03372). The experiment in a line: qHTS assay to identify small molecule agonists of the estrogen receptor alpha (ER-alpha) signaling pathway in the presence of an antagonist (AID 1259383; calls by dose curve; also: top concentration of the series differs between compounds; nearly all actives have a fitted effect of over 15% in size). The essentials:
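ER-alpha agonism measured under antagonist challenge: 10.0nM ICI-182,780 (final) plus compound, 15 concentrations, 22hr, VM7Luc4E2 ERE-luciferase cells. Read by luminescence.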

The target of test [19] is Estrogen receptor beta (Homo sapiens) (UniProt Q92731). The experiment in a line: qHTS assay to identify small molecule agonists of the estrogen receptor beta (ER-beta) signaling pathway (AID 1259377; active = well fitted activation curve with a large enough effect in the signal ratio in the repeat runs, not every such curve was filed as active; the % refers to the signal ratio). The essentials:
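qHTS in ER-beta-UAS-bla HEK293T cells: 6 hr settling, then 16 hr compound at 37C, then LiveBLAzer substrate 2 h at RT before fluorescence reading.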

The target of test [20] is Androgen receptor (Homo sapiens) (UniProt P10275). As to the kind of experiment: qHTS assay to identify small molecule agonists of the androgen receptor (AR) signaling pathway in the presence of an antagonist (AID 1259381; calls by dose curve; also: nearly all actives have a fitted effect of over 15% in size). The method, boiled down: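 AR antagonist background: nilutamide 3.0uM final. Cell line: MDA-kb2, MMTV-driven luciferase, responsive to both AR and GR. Exposure 16hr, 37C, no CO2; ONE-Glo luminescence.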
Sequence of Androgen receptor (Homo sapiens) (P10275 whole entry, looked up): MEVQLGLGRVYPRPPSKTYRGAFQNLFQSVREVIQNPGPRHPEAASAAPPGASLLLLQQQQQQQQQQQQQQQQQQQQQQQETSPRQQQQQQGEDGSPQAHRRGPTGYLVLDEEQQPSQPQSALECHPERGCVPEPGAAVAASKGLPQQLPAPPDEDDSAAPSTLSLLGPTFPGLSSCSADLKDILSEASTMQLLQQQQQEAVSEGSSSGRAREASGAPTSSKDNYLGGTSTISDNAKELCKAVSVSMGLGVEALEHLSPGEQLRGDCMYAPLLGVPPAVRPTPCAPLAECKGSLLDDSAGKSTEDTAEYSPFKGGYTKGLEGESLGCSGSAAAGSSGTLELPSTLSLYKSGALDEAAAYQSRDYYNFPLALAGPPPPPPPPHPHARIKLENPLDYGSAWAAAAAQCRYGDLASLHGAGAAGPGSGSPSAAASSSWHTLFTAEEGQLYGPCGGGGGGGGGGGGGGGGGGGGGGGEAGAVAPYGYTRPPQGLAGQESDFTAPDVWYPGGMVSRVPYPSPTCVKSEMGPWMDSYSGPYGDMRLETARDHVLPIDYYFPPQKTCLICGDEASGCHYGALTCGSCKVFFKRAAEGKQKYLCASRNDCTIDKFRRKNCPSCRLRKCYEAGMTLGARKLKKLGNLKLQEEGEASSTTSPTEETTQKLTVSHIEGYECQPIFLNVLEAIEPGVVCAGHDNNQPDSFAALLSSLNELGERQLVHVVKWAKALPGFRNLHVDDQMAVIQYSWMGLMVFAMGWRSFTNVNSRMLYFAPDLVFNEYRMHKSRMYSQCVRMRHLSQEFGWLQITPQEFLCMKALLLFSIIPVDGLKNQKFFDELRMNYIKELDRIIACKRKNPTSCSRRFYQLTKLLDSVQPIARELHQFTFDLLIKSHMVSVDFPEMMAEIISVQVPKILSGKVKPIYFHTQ

Sequence of Thyrotropin receptor (Homo sapiens) (P16473 whole entry, looked up): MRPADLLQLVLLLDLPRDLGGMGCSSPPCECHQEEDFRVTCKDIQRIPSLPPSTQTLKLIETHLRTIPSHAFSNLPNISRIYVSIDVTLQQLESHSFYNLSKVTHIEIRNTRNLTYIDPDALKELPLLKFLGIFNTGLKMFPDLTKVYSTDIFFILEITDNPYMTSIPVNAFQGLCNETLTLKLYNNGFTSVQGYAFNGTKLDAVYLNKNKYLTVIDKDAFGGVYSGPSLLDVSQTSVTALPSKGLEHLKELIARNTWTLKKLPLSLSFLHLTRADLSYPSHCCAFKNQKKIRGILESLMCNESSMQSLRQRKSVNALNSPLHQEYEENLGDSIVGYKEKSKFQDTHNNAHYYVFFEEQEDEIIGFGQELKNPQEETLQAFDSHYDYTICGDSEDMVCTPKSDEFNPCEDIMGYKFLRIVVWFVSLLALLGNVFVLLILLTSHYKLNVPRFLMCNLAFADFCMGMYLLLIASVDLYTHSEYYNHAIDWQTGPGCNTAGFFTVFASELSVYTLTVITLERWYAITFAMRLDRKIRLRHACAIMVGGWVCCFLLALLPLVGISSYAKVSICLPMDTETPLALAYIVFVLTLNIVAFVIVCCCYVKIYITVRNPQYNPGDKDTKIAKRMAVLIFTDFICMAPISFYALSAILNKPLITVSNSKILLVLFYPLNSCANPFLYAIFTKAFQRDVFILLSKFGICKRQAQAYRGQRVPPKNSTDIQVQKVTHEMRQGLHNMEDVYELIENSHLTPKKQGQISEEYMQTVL
Sequence of Progesterone receptor (Homo sapiens) (P06401 whole entry, looked up): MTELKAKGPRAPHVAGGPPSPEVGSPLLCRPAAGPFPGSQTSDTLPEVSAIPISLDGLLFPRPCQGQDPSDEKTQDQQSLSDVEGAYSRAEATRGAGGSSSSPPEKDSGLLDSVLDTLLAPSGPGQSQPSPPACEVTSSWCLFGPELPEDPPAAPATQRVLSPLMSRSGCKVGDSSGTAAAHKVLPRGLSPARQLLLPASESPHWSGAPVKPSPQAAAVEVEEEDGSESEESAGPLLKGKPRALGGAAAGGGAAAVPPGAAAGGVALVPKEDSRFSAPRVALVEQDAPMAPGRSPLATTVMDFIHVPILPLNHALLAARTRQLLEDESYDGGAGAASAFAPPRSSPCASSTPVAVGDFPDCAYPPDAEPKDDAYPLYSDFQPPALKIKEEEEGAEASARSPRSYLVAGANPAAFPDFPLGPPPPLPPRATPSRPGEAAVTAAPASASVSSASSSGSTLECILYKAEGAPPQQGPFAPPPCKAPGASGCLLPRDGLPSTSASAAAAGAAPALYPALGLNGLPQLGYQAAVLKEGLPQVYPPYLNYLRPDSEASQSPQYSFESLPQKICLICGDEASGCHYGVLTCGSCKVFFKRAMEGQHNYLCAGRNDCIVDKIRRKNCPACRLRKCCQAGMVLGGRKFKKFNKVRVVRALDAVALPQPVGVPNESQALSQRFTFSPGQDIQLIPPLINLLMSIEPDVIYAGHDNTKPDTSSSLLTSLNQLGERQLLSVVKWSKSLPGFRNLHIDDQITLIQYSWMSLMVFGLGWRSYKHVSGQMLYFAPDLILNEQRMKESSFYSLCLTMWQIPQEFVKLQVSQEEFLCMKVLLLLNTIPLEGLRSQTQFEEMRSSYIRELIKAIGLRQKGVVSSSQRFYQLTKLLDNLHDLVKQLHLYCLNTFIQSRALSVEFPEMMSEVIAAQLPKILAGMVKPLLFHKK
Sequence of Estrogen receptor beta (Homo sapiens) (Q92731 whole entry, looked up): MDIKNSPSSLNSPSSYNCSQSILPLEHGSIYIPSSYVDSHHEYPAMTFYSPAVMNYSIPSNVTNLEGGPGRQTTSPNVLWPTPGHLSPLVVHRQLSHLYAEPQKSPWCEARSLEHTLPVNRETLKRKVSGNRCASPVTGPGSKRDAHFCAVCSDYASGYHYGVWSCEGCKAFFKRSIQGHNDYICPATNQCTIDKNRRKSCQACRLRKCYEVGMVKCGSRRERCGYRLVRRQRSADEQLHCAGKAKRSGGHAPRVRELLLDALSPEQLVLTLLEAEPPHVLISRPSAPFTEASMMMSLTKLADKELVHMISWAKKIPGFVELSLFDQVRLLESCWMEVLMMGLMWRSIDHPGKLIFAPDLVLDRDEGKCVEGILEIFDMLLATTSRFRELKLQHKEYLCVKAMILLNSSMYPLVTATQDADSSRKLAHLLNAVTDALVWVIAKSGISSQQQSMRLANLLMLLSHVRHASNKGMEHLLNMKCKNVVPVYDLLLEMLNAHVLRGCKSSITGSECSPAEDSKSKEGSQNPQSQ
Sequence of Estrogen receptor (Homo sapiens) (P03372 whole entry, looked up): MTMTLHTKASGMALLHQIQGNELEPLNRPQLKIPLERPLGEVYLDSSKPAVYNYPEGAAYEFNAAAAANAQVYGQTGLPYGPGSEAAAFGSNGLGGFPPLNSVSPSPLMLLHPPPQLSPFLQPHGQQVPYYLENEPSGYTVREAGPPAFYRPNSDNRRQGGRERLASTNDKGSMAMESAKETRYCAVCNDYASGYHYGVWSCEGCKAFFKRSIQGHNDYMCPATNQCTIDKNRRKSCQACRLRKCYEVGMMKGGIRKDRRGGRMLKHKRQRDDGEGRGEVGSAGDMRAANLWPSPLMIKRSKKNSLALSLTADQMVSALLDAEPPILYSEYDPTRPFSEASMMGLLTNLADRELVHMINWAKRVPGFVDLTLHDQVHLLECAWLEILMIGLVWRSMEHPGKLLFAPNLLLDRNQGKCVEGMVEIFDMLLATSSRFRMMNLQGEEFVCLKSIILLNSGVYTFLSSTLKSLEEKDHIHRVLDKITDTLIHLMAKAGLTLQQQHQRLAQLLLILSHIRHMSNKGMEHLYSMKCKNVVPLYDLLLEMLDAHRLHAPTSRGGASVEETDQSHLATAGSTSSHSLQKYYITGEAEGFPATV

Regarding `COc1c2occc2c(OC)c2c(=O)cc(C)oc12`, the Potency result in [1], in test [12] and in test [13] was “inactive” in each case. In addition, the result in test [2], in test [3], in [4], in [6], in test [7] and in test [8] was inactive. The outcome in test [9], in test [10], in [11], in test [14] and in test [15] was inactive. The Potency in [5] was 11.9 µM (active).

`O=C1CCCCO1`: the Potency entry in [1], in [5], in test [17], in test [18], in test [12] and in test [13] was “inactive” each time. In addition, the outcome in test [2], in test [3], in test [16], in test [6], in [7] and in [8] was inactive. For the same molecule, the result in [9], in [10], in test [11], in test [14] and in test [15] was inactive.

On to `COS(=O)(=O)O`, for which the Potency entry in test [1], in test [5], in test [19], in test [17], in [12] and in test [13] was “inactive” each time. For the same molecule, the call in test [2], in [3], in [6], in test [7], in test [8] and in test [9] was inactive. For the same molecule, the molecule was classed as inactive in test [10], in [11], in test [14] and in test [15].

As to `CC(C)Cn1cnc2c1c(=O)n(C)c(=O)n2C`, the Potency entry in [1], in test [5], in test [17] and in [13] was “inactive” each time. The call in [2], in test [3], in test [16], in test [6], in test [8] and in test [9] was inactive. In addition, the molecule was called inactive in [10], in test [11] and in test [14].

As for `C=CCOC(=O)CCCCCC`, the Potency result in test [1], in [5], in test [17], in [12] and in [13] was “inactive” in each case. Also, the result in test [2], in test [3], in test [16], in test [6], in test [7] and in test [20] was inactive. The molecule was called inactive in test [8], in test [9], in [10], in [11], in test [14] and in test [15].

For `CCCCSCCCC`, the Potency entry in test [1], in test [5], in test [19], in [17] and in test [13] was “inactive” each time. Moreover, the call in [2], in test [3], in test [16], in test [6], in test [8] and in test [9] was inactive. Further, the outcome in test [11], in test [14] and in [15] was inactive.

Consider `Cc1ccc(N)cc1S(=O)(=O)O`, for which the Potency entry in [1], in [5], in [19], in test [17], in test [18] and in test [12] was “inactive” in each case. Moreover, the Potency result in test [13] is “inactive”. Further, the call in test [2], in test [3], in [16], in test [6], in [7] and in test [8] was inactive. Further, the outcome in [9], in [10], in test [11], in test [14] and in [15] was inactive.
